# Measurements reported in PubChem BioAssay (NCI).
# About 83,000 compounds went through this panel and 20% of them were active in at least one assay; those are over-represented in the sample as a whole.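 Treatment: one concentration, 48 hours, 96-well format. Scoring: percent growth, with anything below 10 considered active.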 Unmarked numbers belong to inactive results. Calls of active or inactive are those of the source.
# Test system: TK-10 renal
# Test: NCI-60 one-dose screen, 48 h (100 = growth as untreated, 0 = no growth, -100 = all killed)
# Conditions: 10 µM unless noted
row,Compound,growth
1,O=C1CN(Cc2ccc(C(=O)NO)cc2)C(=O)[C@@H](Cc2ccccc2)N1,106%
2,COc1ncc(-c2ccc3nccc(C#CCCCCC(=O)NO)c3c2)cc1NS(=O)(=O)c1ccc(F)cc1F,-25.1% (active)
3,CCCCCN(CCCCC)CCCCCCCCN1CCCc2ccccc21,89%
4,CC1Cc2c(Cl)ncnc2N(C)c2ccc(O)cc21 (centres undefined),94.5%
5,Cc1ccc2c(n1)C(=O)C(Cl)=C(Nc1ccc(N3CCN(C)CC3)cc1)C2=O,100%
6,CCOc1cc(/C=N\NC(=O)N/N=C/c2ccc(O)c(OCC)c2)ccc1O,34.3%
7,C1=C[C@H]2O[C@@H]1c1ccc3[nH]ccc3c12,105%
8,CC1(C)CC[C@]2(C(=O)O)CC[C@]3(C)[C@H](CC[C@@H]4[C@@]5(C)CCC(=O)C(C)(C)[C@@H]5CC[C@]43C)[C@H]2[C@H]1OC(=O)C(F)(F)F,-84.1% [100 µM] (active)
9,[2H]C1([2H])CCN(C(=O)C2CC2)c2cc(NS(=O)(=O)c3ccc(-c4cccc(C(N)=O)c4)cc3)ccc21,64.2%
10,CCOC(=O)c1sc2nc(-c3cc(OC)c(OC)c(OC)c3)nc(N3CCOCC3)c2c1C,48.3%
11,O=C(CCN1CCCCC1)c1ccc(Cl)cc1,103%
12,O=C1CC(C(F)(F)F)Cc2nc3ccc(Br)cc3cc21 (centres undefined),145%
13,NC(=O)c1cccc(-c2ccc(S(=O)(=O)Nc3ccc4c(c3)N(C(=O)C3CC3)CCC4)cc2)c1,77.8%
14,CCOC(=O)CCC[P+](c1ccccc1)(c1ccccc1)c1ccccc1,95.9%
15,CC1(C)CC[C@]2(C(=O)O)CC[C@]3(C)C(=CC[C@@H]4[C@@]5(C)C/C(=C/c6cccnc6)[C@H](O)C(C)(C)[C@@H]5CC[C@]43C)[C@@H]2C1,1.87% [100 µM] (active)
16,C#C[C@]1(O)CC[C@H]2[C@@H]3CC=C4c5nc(Nc6ccccc6[N+](=O)[O-])sc5CC[C@]4(C)[C@H]3CC[C@@]21C,72.4%
17,O=C(N/N=C\c1cc(Cl)ccc1O)N/N=C/c1cc(Cl)ccc1O,55.4%

row,Compound,growth
1,C=C(C)[C@@H]1CC[C@]2(C(=O)NCCNCCNC(=O)OC(C)(C)C)CC[C@]3(C)[C@H](CC[C@@H]4[C@@]5(C)CCC(=O)C(C)(C)[C@@H]5CC[C@]43C)[C@@H]12,54% [100 µM]
2,Cc1cc(C)c(O)c(CNCCCNCc2cc(C)cc(C)c2O)c1,77%
3,O=C(Nc1ccc(C(=O)/C=C/c2ccc(N3CCOCC3)cc2)cc1)Nc1ccc([N+](=O)[O-])cc1,88.5%
4,C[C@H]1[C@H](C)CC[C@]2(C(=O)N3CCN(C)CC3)CC[C@]3(C)C(=CC[C@@H]4[C@@]5(C)C/C(=C/c6ccco6)C(=O)C(C)(C)[C@@H]5CC[C@]43C)[C@H]12,43.7% [100 µM]
5,Nc1nc(Cl)c2ncn(Cc3cc4c(cc3I)OCO4)c2n1,23.6%
6,Fc1cc2[nH]ncc2c2c3c(c(-c4cn[nH]c4C(F)(F)F)nc12)C1CCC3C1 (centres undefined),-11.2% (active)
7,CC1Cc2c(Cl)ncnc2N(C)c2ccccc21 (centres undefined),15.1%
8,C=C(C)[C@@H]1CC[C@]2(COCCCN)CC[C@]3(C)[C@H](CC[C@@H]4[C@@](C)(CCCNCCCN)[C@H](C(=C)C)CC[C@]43C)[C@@H]12,-62.4% [100 µM] (active)
9,CCCCCCSc1ncnc2nc[nH]c12,103%
10,C[C@@H]1C[C@H]2C(=O)O[C@@H](C)[C@H](NC(=O)[C@H](Cc3cc(F)cc(F)c3)NC(=O)Nc3ccc(C4CC4)cc3F)C(=O)N3CCC[C@H]3C(=O)N3CCCC[C@H]3C(=O)N[C@@H](C)C(=O)N2C1,38.4%
11,O=[N+]([O-])c1ccc(O)c(-c2nc3ccccc3s2)c1,82.4%
12,COc1cc2c(cc1OC(C)=O)C(=O)CCCC2,118%
13,COc1ccc(CC(C#N)c2ccc(Cl)cc2)cc1 (centres undefined),109%
14,COc1ccc(N(c2nc(-c3ccc([N+](=O)[O-])cc3)cs2)C(C)C)cc1,88.9%
15,CCOc1ccc(S(=O)(=O)Nc2ccc3c(c2)N(S(=O)(=O)CC)CCC3)cc1,80.9%
16,Cc1cnc(N)nc1OCCNC(=O)c1cccc(-c2ccc(S(=O)(=O)Nc3ccc4c(c3)N(C(=O)C3CC3)CCC4)cc2)c1,93.1%
17,Fc1cc2[nH]ncc2c2c3c(c(-c4cn[nH]c4)nc12)CCCC3,20%
